# PMC4336329 (PLoS ONE, 2015)
# In all, about 310,000 compounds went through this assay and about 14,000 (4.5%) showed an effect of 50% or more. The effect is printed as a negative number. This excerpt belongs to a sample that is enriched for strong results.
# Target: human ether-à-go-go-related gene (hERG) potassium channel (human, UniProt Q12809)
# Assay: primary screen, population patch clamp on CHO cells stably expressing hERG; higher = less effect of the substance
# 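Further: peak tail current of the secondary pulse compared with the same well before compound.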
# human ether-à-go-go-related gene (hERG) potassium channel, sequence (Q12809 whole entry, looked up): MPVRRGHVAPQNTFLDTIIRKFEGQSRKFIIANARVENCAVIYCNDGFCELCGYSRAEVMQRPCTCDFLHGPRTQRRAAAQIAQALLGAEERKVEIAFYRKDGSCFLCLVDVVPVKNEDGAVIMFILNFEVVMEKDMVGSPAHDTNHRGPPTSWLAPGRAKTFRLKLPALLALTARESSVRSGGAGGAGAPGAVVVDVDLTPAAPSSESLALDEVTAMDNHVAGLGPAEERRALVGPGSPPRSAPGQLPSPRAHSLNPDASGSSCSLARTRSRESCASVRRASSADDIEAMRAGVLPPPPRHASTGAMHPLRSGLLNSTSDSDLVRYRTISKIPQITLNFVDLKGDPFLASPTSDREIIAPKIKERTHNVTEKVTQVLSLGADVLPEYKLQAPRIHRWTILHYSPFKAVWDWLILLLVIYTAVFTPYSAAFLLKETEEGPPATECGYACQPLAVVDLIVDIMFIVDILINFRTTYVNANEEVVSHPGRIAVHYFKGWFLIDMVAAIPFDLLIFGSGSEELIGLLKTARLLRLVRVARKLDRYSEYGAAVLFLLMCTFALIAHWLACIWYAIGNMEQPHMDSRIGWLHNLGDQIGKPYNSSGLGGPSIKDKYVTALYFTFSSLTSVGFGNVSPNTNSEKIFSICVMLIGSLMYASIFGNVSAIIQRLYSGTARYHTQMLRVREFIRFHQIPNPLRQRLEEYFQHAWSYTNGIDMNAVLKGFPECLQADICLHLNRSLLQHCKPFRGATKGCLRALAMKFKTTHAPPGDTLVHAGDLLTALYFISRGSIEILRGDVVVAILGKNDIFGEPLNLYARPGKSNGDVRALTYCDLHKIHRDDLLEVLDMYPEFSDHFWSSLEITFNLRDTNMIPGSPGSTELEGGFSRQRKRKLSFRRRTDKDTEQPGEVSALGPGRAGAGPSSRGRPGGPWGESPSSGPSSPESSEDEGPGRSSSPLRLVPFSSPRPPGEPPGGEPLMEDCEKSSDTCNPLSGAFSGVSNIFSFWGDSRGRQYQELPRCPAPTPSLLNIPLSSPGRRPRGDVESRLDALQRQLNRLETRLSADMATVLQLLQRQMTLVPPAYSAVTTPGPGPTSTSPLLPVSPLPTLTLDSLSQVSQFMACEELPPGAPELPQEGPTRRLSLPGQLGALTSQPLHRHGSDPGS
row,SMILES,"hERG current change (%, negative = inhibition) at 10uM [%]"
1,COc1ccc(CNC(=O)C(c2ccc(C)o2)N(C(=O)c2csnn2)c2ccc(C(C)C)cc2)cc1 (stereo not drawn),-42.9
2,CCOc1c2ccc(C(=O)N[C@H](C)C3CCCCC3)cc2nn1CCOC,-18.2
3,CN1CCN(c2ccc([N+](=O)[O-])cc2/C=N/NC(=O)c2cccc([N+](=O)[O-])c2)CC1,-54
4,CCCN(CC1CC1)C(=O)COC(=O)c1oc2c(F)cccc2c1C,-52.8
5,CCNS(=O)(=O)c1ccc2nc(NC(=O)c3cccnc3)sc2c1,-1.78
6,CCCOC(=O)CC1C(=O)NCCN1Cc1ccc(F)cc1 (stereo not drawn),3.35
7,COC(=O)CSc1nnc2n1C(C)(C)Cc1ccccc1-2,3.46
8,CCC(=O)Nc1sc2c(c1C#N)CCCCC2,0.0585
9,O=c1c2ccccc2nnn1CSc1nc2ccccc2c(=O)n1Cc1ccco1,-6.44
10,CCOC(=O)N1CCN(C(=O)c2ccc3c(c2)sc2nc(-c4ccccc4)cn23)CC1,-49.3
11,Cc1nn(CC2CCCCC2)c(N)c1-c1ccccc1,-12.2
12,CCOC(=O)c1c(NC(C)=O)sc2c1CCN(Cc1ccccc1)C2.Cl,-20.5
13,Cc1ccc(CNC(=O)c2ccc(Cn3cc(-c4ccc(C)cc4)nc3-c3ccncc3)cc2)cc1,5.94
14,O=C(COC(=O)c1cccc(O)c1)NC(=O)Cc1ccccc1,3.25
15,CCOC(=O)c1ccc(/[N+]([O-])=C/c2ccccc2)cc1,0.217
16,COC(=O)c1cc(S(=O)(=O)NCC2CCN(Cc3ccc(C)cc3)CC2)c[nH]1,-73.8
17,Cc1ccc(C)c(N2CCN(C(=O)Cn3cccc3)CC2)c1,-19
18,Cc1ccc(Cl)cc1NC(=O)COC(=O)C1CCCCC1,7.48
19,C=CCNC(=O)C1CCN(c2cnccn2)CC1,27.8
20,C=Cn1cc[n+](CC(=O)c2ccc(-c3ccccc3)cc2)c1.[Br-],7.91
21,N#Cc1ccc(N2CCCNCC2)nc1,-88.5
22,CCOc1ccccc1OCC(=O)Nc1c(C)n(C)n(-c2ccccc2)c1=O,-6.05
23,CN(CCCNC(=O)c1nn(C)c2c1CS(=O)(=O)c1ccccc1-2)Cc1ccccc1,-46.9
24,COc1ccc(C(=O)N2CCC(C(=O)Nc3ccc4c(c3)OCO4)CC2)cc1,-79.9
25,Cc1ccc(Nc2nnc(SCn3nnc4ccccc4c3=O)s2)cc1,2.83
26,COc1ccc(CC(=O)NNC(=O)c2ccncc2)cc1,29.1
27,Cc1[nH]c2c(C(F)(F)F)cccc2c1CCN.Cl,-1.49
